This is a sample that favours compounds with a hit; in the whole collection about 1.1% have one here.
VHR inh abs = blocks human VHR1 dual specificity phosphatase. P51452. recombinant VHR phosphatase, pNPP absorbance. inhibition, % at 13.3 µM. 290,000 compounds, 0.52% hits; in the data active = inhibition above about 50%
3CLpro inhibitor = SARS-CoV 3CLpro protease inhibition | AID 1706 | inhibition, % at 6 µM | recombinant SARS-CoV 3CLpro, quenched FRET peptide cleavage | 290,000 compounds, 0.14% hits; in the data active = inhibition above about 12%
PrPC surface inh = reduces human prion protein on the cell surface; P04156; cell surface PrPC, TR-FRET read-out; inhibition, % at 13.8 µM; 370,000 compounds, 0.43% hits; AID 720596; in the data active = inhibition above about 24%
BJeLR viability = BJeLR cell viability loss | BJeLR (HRASV12) viability, CellTiter-Glo ATP luminescence, 48 h | AID 1554 | inhibition, % (test concentration not listed) | 300,000 compounds, 0.17% hits; in the data active = inhibition above about 50%
PrPC confirm = cell surface PrPC inhibition, TR-FRET confirmation; shares compounds with PrPC surface inh; cell surface PrPC level; inhibition, % at 13.8 µM; 1,500 compounds, 65% hits; AID 743200; in the data active = inhibition above about 25%
LD9 cytotox = counter-screen for PrPc inhibitors: cytotoxicity in LD9 cells; shares compounds with PrPC surface inh; luminescence viability; inhibition, % at 13.8 µM; 1,500 compounds, 29% hits; AID 743201; in the data active = inhibition above about 9.5%
Numbers stand for hits; - = inactive; . = no result shown.

SMILES | VHR inh abs | 3CLpro inhibitor | PrPC surface inh | BJeLR viability | PrPC confirm | LD9 cytotox
N#CCC(=O)N/N=C/c1cc([N+](=O)[O-])ccc1N1CCCC1 | - | - | - | - | . | .
CCOC(=O)c1sc(NC(=S)NC(=O)C2CCCC2)cc1C | - | - | 26 | - | 56 | -
O=C(Nc1nccs1)c1ccc(COc2ccccc2Br)o1 | - | - | 26.4 | - | - | -
CCc1ccc(NC(=O)COC(=O)CCc2nc3cc(S(=O)(=O)N(CC)CC)ccc3n2C)cc1 | - | - | - | - | . | .
Cc1ccc(Cc2c(-c3ccc(C#N)cc3)nc3ccc(C)cn23)cc1 | . | . | - | . | . | .
CCCN1C[C@@H](C)[C@@H](OC)CN(C)C(=O)c2ccc(NC(=O)c3cccc(F)c3)cc2OC[C@H]1C | . | . | - | . | . | .
O=C(CS(=O)(=O)c1ccccc1)Nc1ccc(Cl)cn1 | - | - | - | - | . | .
O=C(C[C@@H]1C[C@H]2c3cc(NC(=O)Nc4ccccc4F)ccc3O[C@H]2[C@H](CO)O1)NCC(F)(F)F | . | . | - | . | . | .
CCOC(=O)CSc1nc(COc2ccccc2)nc2ccccc12 | - | - | 59.2 | - | 60.5 | -
CCOC(=O)C1=CN(Cc2ccco2)S(=O)(=O)N(C)C1CC (stereo unspecified) | . | . | - | . | . | .
CCOC(=O)NC(=O)CSc1ccc2ccccc2n1 | - | - | 49.1 | - | 48.8 | -
CC(C)(C)c1nc(SCC(=O)NNC(=O)c2ccccc2)c2ccccc2n1 | - | - | 44.8 | - | 67.0 | -
CC1=CC2OC3CC4OC(=O)C=CC=CC(=O)OCCC(C)C(O)C(=O)OCC2(CC1)C4(C)C31CO1 (stereo unspecified) | . | . | 82 | . | 94 | 69
O=C(CC[C@H]1O[C@@H](n2ccc(=O)[nH]c2=O)[C@H](O)[C@@H]1O)NCC1CCCO1 (stereo partly specified) | . | . | - | . | . | .
O=C(COC(=O)c1n[nH]c(=O)c2ccccc12)Nc1ccccc1F | . | . | - | . | . | .
C=CCN1C(=O)/C(=C2/Sc3ccccc3N2CC)SC1=S | - | - | - | - | . | .
Cc1nc2c(Br)cc(Br)cc2cc1O | - | - | 102.9 | - | 107.5 | -
CC1OC2CC(=O)OC2C2=C1C(=O)c1c(O)cccc1C2=O (stereo unspecified) | . | . | 81.0 | . | 92.7 | 98.8
Cc1cc(C)[n+](Cc2ccccc2)cc1C(N)=O | . | . | - | - | . | .
COc1cc(NC(=O)CNC(=O)Cn2cnc3sc(C)c(C)c3c2=O)cc(OC)c1OC | . | . | - | . | . | .
O=C(CCl)Nc1nc(-c2ccco2)c(-c2ccco2)s1 | - | - | 44 | - | 32 | -
COc1ccc(-n2nnnc2CNC(=O)C2CC(=O)N(c3ccc(F)cc3)C2)cc1 (stereo unspecified) | . | . | 30.9 | . | - | -
CC(C)OC(=O)c1ccc(NCc2cc(O)ccc2O)cc1 | . | . | - | . | . | .
CCOC(=O)NC(=O)CSc1cc(C)c2cc(C)cc(C)c2n1 | - | - | 42.3 | - | 57.5 | -
CC1CCOC(=O)C=CC=CC(=O)OC2CC3OC4C5OC5(C)C(O)CC4(COC(=O)C1O)C2(C)C31CO1 (stereo unspecified) | . | . | 84 | . | 101 | 46
SMILES | VHR inh abs | 3CLpro inhibitor | PrPC surface inh | BJeLR viability | PrPC confirm | LD9 cytotox
CC(Sc1ccc2ccccc2n1)C(=O)O (stereo unspecified) | - | - | 114.5 | - | 123.5 | -
N#CC(C#N)=C1NC(N)=C(C#N)C(c2ccccc2)=C1C#N | - | - | 74 | - | 103 | -
COc1ccc(-c2cc(NCCc3ccncc3)n3ncnc3n2)cc1 | - | - | 106 | - | - | -
O=C(Nc1ccc(N2CCN(C(=O)c3ccccc3)CC2)cc1)c1ccc(Br)o1 | - | - | - | - | . | .
COC(=O)c1cc(C)sc1NC(=O)C1CC=CCC1C(=O)O (stereo unspecified) | - | - | 34.7 | - | 43.9 | -
O=C(Nc1ccc2c(c1)OCO2)c1cc(-c2cccc(O)c2)on1 | - | - | - | - | . | .
Cc1onc(-c2ccccc2)c1C(=O)Oc1cccnc1 | - | - | 30 | - | - | -
O=C(NNc1ccc(-c2csnn2)cc1)c1cc(Cl)cc(Cl)c1 | - | - | 27 | - | 32 | -
C[C@H]1O[C@@H](n2c3ccc(Cl)cc3c3ccc4c5cc(Cl)ccc5[nH]c4c32)[C@H](O)[C@H](O)[C@H]1O | . | . | - | . | . | .
O=C(Cc1ccccc1)Nc1cccc(NC(=O)c2cccs2)c1 | - | - | 32 | - | - | -
COC(=O)c1sccc1NC(=O)C1CC=CCC1C(=O)O (stereo unspecified) | - | - | 96.6 | - | 91.6 | -
Cc1cccc(NC(=O)COC(=O)c2c(-c3ccccc3)noc2C)c1 | . | . | - | . | . | .
O=C(Nc1ccc(S(=O)(=O)Nc2nccs2)cc1)c1nn(-c2ccccc2)ccc1=O | - | - | - | - | . | .
Cc1ccc(C)c(NC(=O)CSc2nc(C)cc(=O)[nH]2)c1 | . | . | - | . | . | .
CC(C)C1Cc2ccccc2-c2[nH]c(=S)[nH]c(=O)c21 (stereo unspecified) | . | . | 75.1 | - | 94.1 | -
C/C(=N\NC(=O)c1nnn(-c2nonc2N)c1CN1CCC(C)CC1)c1ccc(Br)cc1 | . | . | - | . | . | .
CC(C)Cc1cc(C(=O)Nc2ccc3c(c2)OCO3)no1 | - | - | 31.1 | - | 29.2 | -
Cc1ccc(C(=O)Nc2ccc3cn[nH]c3c2)cc1S(=O)(=O)N1CCCCC1 | - | - | 26 | - | - | -
O=C(CN1CCN(c2ccc(O)cc2)CC1)Nc1cc(S(=O)(=O)N2CCCC2)ccc1Cl | - | - | - | - | . | .
COc1ccc(OCC(O)Cn2cnc(-c3ccc(Br)cc3)c2)cc1 (stereo unspecified) | - | - | - | - | . | .
Cc1cc(C(=O)Nc2ccc3c(c2)OCO3)no1 | - | - | - | - | . | .
Fc1cccc(Cc2c(-c3ccco3)nc3ccc(Br)cn23)c1 | . | . | 50.8 | . | 70.2 | -
O=c1[nH]cnc2c1ncn2C1OC(CO)CC1F (stereo unspecified) | . | . | - | . | . | .
Clc1ccc(-c2nc3ccc(Br)cn3c2Cc2cccc(Cl)c2)cc1 | . | . | 30 | . | 53 | -
CC(C)(C)OC(=O)N1CCC[C@@H]1C(=O)N1CCC[C@@H]1C(=O)NCc1ccccc1 | . | . | - | . | . | .
Nc1ncnc2c(C3OC(CO)C(O)C3O)c[nH]c12 (stereo unspecified) | . | . | 56.7 | . | 61.3 | 91.2
CC(C)CCNC(=O)Cc1c(C(=O)O)[nH]c2ccc(Cl)cc12 | - | - | - | - | . | .
N#C/C(=C\c1ccc(O)cc1)C(=O)N1CCCC1 | - | - | - | - | . | .
CC1=C(C(=O)N(C(C)C)C(C)C)CC(CC(=O)NCc2cccs2)C(=O)N1Cc1ccccc1 (stereo unspecified) | . | . | - | . | . | .
